PubChem BioAssay (NCATS)
Unmarked numbers belong to inactive results. Inconclusive results are not listed. Activity calls are given as the source filed them. Unless noted, the call rests on the fitted dose curve; in most records, active means well fitted curve in either direction with a large enough effect (not every such curve was filed as active); inconclusive means small, poorly fitted or top-dose-only effect, or another doubt; inactive means flat fitted curve, though single readings scatter.

How the values were obtained:
[1] = molecular target: Lysosomal acid glucosylceramidase (Homo sapiens) (UniProt P04062); assay: Glucocerebrosidase-p2 (AID 348; in the data active means potency below about 10 µM; further: potency means the concentration at half of the fitted maximal effect); conditions: purified GBA, blue fluorogenic substrate, 40 min
Lysosomal acid glucosylceramidase (Homo sapiens), sequence (P04062 whole entry, looked up): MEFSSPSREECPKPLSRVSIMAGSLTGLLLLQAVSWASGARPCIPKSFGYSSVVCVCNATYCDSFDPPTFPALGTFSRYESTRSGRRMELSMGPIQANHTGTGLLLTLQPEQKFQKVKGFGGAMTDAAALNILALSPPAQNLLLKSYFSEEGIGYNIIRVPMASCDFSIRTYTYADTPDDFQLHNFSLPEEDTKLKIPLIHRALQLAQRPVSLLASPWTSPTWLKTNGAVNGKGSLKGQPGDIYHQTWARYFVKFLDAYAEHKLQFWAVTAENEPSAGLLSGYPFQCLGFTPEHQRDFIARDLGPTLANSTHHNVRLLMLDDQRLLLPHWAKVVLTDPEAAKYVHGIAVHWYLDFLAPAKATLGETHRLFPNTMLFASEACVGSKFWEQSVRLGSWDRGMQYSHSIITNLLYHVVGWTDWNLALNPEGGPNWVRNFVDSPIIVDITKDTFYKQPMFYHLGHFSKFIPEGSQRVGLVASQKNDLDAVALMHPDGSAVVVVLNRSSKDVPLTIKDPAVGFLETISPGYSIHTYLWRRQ
Summary of the method: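 Compounds titrated from 0.6 nM upwards against 0.2 nM enzyme in pH 5.9 citric acid/KH2PO4, taurocholate, tween-20; blue fluorogenic substrate 80 uM, 40 min room temperature, stopped and read Ex 365/Em 440 for AC50.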

[2] = AP1 Signaling Pathway (AID 357); conditions: ME-180 AP-1-bla reporter, EGF-induced, beta-lactamase ratio, 5 h; at 7.69 µM (top of the series) unless noted;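 further: ME-180 reporter cells stimulated with EGF at its EC50 level; on the % scale 0 is the no-effect control and ±100 the full control effect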
Summary of the method: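 A ratiometric CCF4 readout (405 nm excitation; 460 and 530 nm emission) quantified AP-1-driven beta-lactamase in ME-180 cells after 5 h with compound and EC50 EGF; AC50 values were derived for activators and inhibitors.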

[3] = molecular target: Cytochrome P450 1A2 (Homo sapiens) (UniProt P05177); assay: p450-cyp1a2 (AID 410; calls by dose curve; further: potency means the concentration at half of the fitted maximal effect;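 on activity change, negative = inhibition: -100% = full effect of reference inhibitor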); conditions: recombinant CYP1A2, luciferin-ME demethylation, luminescence; series mostly up to 11.4 µM
Cytochrome P450 1A2 (Homo sapiens), sequence (P05177 whole entry, looked up): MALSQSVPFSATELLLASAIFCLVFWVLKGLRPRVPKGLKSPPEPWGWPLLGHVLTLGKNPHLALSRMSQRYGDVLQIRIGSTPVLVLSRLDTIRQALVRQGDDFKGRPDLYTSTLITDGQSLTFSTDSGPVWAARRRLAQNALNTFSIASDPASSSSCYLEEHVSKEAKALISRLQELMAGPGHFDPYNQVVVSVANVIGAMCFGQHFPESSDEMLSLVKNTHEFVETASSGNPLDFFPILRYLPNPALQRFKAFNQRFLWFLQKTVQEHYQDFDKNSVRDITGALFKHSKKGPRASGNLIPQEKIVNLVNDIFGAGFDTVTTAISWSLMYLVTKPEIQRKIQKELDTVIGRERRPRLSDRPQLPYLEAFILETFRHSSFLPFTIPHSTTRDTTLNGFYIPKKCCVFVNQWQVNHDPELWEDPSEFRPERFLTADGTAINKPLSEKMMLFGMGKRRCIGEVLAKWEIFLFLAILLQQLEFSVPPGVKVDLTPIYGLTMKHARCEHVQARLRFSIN
Summary of the method: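 Human CYP1A2 (20nM) demethylated Luciferin-ME at its Km (100uM) in 100mM KPO4. After 10 min compound preincubation, NADPH regeneration ran the reaction 60 min at room temperature. Luciferin was read by luminescence, normalized to 57 uM furafylline.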

[4] = NFAT Signaling Pathway (AID 444); conditions: Jurkat NFAT-bla M1, carbachol, beta-lactamase ratio, 5 h; at 7.69 µM (top of the series) unless noted;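 further: carbachol stimulus at about its EC50 of 1 µM final; on the % scale 0 is the no-effect control and ±100 the full control effect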
Summary of the method: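 Jurkat cells carrying an NFAT-driven β-lactamase reporter and co-transfected muscarinic M1 receptor were treated with compound plus carbachol (1 uM final, an EC50 level) for 5 h at 37 °C. CCF4 loading followed for 1 h at RT; 460/530 nm ratio gave %activity.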

[5] = Stat Signaling Pathway (AID 446); conditions: ME-180 SIE beta-lactamase reporter, IL-6 stimulated, 5 h; at 7.69 µM (top of the series) unless noted;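 further: ME-180 cervical cancer cells given 40 pM IL-6 alongside compound; SIE-controlled beta-lactamase reporter measured as 460/530 nm FRET emission ratio; on the % scale 0 is the no-effect control and ±100 the full control effect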
Summary of the method: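 Reporter line: ME-180 cervical carcinoma, SIE-beta-lactamase. Treatment: compound with 40 pM IL-6, 5 hrs, 37 C, in low-serum OPTI-MEM with 10 mM HEPES pH 7.3. Detection: 460/530 nm fluorescence.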

[6] = molecular target: Glucocorticoid receptor (Homo sapiens) (UniProt P04150); assay: GR-GFP Redistribution (AID 450;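 active means compounds whose dose series gives a full or clear partial fitted curve of increased nuclear translocation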; further: potency means the concentration at half of the fitted maximal effect); conditions: U2OS GR-GFP nuclear translocation, laser cytometry, 2 h
Glucocorticoid receptor (Homo sapiens), sequence (P04150 whole entry, looked up, the tested form may be a part): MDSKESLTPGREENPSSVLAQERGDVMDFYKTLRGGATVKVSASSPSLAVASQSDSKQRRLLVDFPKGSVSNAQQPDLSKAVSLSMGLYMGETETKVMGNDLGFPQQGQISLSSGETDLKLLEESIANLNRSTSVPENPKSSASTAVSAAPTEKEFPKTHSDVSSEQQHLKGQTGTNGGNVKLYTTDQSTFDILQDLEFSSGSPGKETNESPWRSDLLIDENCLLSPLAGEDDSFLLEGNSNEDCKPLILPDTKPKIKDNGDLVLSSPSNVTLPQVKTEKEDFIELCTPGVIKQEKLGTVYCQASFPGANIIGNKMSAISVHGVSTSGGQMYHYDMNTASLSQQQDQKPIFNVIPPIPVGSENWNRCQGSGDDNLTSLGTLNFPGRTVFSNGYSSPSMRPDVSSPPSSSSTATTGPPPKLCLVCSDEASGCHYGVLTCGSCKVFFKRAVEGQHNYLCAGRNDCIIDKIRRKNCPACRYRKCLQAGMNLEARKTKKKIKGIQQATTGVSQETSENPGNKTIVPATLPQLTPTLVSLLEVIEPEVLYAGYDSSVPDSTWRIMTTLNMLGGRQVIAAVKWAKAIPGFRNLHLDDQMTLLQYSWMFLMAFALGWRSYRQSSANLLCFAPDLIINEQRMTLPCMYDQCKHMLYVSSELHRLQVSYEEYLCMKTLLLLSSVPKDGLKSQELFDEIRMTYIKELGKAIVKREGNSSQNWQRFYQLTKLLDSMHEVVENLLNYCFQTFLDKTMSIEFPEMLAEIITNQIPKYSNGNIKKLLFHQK

[7] = molecular target: Glucocorticoid receptor (Homo sapiens) (UniProt P04150); assay: GR-EFC Redistribution (AID 451; calls by dose curve; further: potency means the concentration at half of the fitted maximal effect); conditions: CHO-K1 GR-EFC translocation, beta-gal luminescence, 2 h
Summary of the method: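 CHO-K1 cells stably expressing nuclear-localized β-gal enzyme acceptor and GR fused C-terminally to the enzyme donor fragment; ligand-driven nuclear translocation restores β-gal by complementation. Compounds titrated up to 46 uM final, 2 h at 37 °C; luminescence read.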

[8] = molecular target: Mitogen-activated protein kinase 10 (Mus musculus) (UniProt Q61831); assay: JNK3 AlphaScreen Assay (AID 530); conditions: JNK3 lysate, c-Jun phosphorylation; series mostly up to 11.4 µM;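 further: kinase came from lysate of stimulated human HepG2 cells; signal reports phosphorylation of biotinylated GST-cJun 1-79 at Ser73 with 10 µM ATP; on the % scale 0 is the no-effect control and ±100 the full control effect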
Summary of the method: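 JNK3 came from HepG2 lysates pre-activated with IL-1beta and TNF-alpha and phosphorylated biotinylated GST-cJun (1-79) at 10 uM ATP, pH 7.6, room temperature. Compounds were titrated. AlphaScreen signal used anti-phospho-cJun (Ser73) antibody.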

[9] = molecular target: 3',5'-cyclic-AMP phosphodiesterase 4B (Homo sapiens) (UniProt Q07343); assay: qHTS Assay for Inhibitors of PDE-IV (AID 607; active means well fitted activation curve with a large enough effect in the main read-out, with a control signal flat, not every such curve was filed as active; further: % of control where 0% means no effect); conditions: HEK293 ACTOne CNG channel cells, membrane potential fluorescence; series mostly up to 22.9 µM
3',5'-cyclic-AMP phosphodiesterase 4B (Homo sapiens), sequence (Q07343 whole entry, looked up): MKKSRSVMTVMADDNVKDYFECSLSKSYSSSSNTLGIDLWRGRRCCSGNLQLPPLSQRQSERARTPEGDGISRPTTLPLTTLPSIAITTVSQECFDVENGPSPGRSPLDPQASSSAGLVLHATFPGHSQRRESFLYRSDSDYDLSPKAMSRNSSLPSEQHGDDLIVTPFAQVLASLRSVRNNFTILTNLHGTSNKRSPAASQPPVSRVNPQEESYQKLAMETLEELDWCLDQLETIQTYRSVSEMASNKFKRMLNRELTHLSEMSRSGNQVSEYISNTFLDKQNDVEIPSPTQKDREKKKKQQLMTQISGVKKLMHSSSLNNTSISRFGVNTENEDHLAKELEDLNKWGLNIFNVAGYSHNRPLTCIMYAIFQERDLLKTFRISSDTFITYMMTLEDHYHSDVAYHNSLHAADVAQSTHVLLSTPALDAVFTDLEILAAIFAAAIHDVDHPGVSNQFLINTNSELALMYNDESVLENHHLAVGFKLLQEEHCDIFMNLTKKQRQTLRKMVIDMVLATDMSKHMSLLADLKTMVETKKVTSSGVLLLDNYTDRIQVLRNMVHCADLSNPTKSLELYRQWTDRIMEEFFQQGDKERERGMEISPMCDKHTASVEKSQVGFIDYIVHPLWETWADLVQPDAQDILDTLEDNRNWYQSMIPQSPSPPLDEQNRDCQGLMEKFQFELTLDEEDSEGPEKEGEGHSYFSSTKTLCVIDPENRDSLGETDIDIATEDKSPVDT
Summary of the method: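 Cell-based read-out of cAMP via a modified cyclic nucleotide-gated channel and membrane potential dye (535/590 nm) in HEK293 cells expressing PDE4 endogenously. Compounds tested up to 22.9 uM final; 100 uM RO 20-1724 reference.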

[10] = molecular target: Cytochrome P450 3A4 (Homo sapiens) (UniProt P08684); assay: qHTS Assay for Activators of Cytochrome P450 3A4 (AID 885; active means well fitted curve in the direction sought with a large enough effect; an effect the other way counts as inactive or inconclusive; further: nearly all actives have a fitted effect of over 65% in size); conditions: recombinant CYP3A4, Luciferin-PPXE luminescence, 60 min; series mostly up to 11.4 µM
Cytochrome P450 3A4 (Homo sapiens), sequence (P08684 whole entry, looked up): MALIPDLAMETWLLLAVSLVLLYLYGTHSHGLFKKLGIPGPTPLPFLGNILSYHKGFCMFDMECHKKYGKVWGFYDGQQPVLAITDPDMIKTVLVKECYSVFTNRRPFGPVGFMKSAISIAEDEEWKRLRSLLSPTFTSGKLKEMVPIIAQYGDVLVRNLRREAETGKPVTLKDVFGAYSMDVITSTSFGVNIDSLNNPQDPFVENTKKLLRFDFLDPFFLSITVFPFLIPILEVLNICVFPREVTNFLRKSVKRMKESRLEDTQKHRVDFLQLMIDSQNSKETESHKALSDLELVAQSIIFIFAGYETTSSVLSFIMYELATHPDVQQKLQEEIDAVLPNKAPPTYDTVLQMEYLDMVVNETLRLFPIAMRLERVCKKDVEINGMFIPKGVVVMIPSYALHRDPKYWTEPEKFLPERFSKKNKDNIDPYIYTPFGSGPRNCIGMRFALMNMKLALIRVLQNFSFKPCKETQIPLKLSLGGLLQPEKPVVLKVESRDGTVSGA
Summary of the method: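 Signal was normalized against complete inhibition by 57 uM ketoconazole. The reaction used 20nM CYP3A4 with 25uM Luciferin-PPXE, 10-min compound preincubation and a 60-min NADPH-supported step at RT.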

[11] = molecular target: Cytochrome P450 2D6 (Homo sapiens) (UniProt P10635); assay: qHTS Assay for Inhibitors and Substrates of Cytochrome P450 2D6 (AID 891; active means well fitted curve in the direction sought with a large enough effect; an effect the other way counts as inactive or inconclusive; further: nearly all actives have a fitted effect of over 60% in size; further: potency means the concentration at half of the fitted maximal effect); conditions: recombinant CYP2D6, luciferin-ME EGE luminescence; series mostly up to 11.4 µM
Cytochrome P450 2D6 (Homo sapiens), sequence (P10635 whole entry, looked up): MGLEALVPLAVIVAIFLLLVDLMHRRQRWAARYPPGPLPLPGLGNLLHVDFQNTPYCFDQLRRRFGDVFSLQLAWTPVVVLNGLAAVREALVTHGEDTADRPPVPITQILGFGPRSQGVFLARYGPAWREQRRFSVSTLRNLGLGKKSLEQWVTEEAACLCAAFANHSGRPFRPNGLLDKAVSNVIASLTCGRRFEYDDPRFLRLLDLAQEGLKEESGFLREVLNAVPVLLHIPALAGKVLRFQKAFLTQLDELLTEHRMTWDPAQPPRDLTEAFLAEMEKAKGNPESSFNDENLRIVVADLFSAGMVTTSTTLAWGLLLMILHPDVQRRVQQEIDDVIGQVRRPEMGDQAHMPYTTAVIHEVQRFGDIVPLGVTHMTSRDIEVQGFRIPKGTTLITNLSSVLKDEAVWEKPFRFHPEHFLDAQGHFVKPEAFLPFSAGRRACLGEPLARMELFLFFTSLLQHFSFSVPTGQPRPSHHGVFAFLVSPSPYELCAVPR
Summary of the method: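 Human CYP2D6 (5 nM) with 30 uM Luciferin-ME EGE (at Km) in 100 mM KPO4, compound preincubated 10 min, then NADPH regeneration system for 60 min at room temperature. Luciferin read by luminescence; normalized to 1.43 uM quinidine.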

[12] = molecular target: Cytochrome P450 2C19 (Homo sapiens) (UniProt P33261); assay: qHTS Assay for Inhibitors and Substrates of Cytochrome P450 2C19 (AID 899; active means well fitted curve in the direction sought with a large enough effect; an effect the other way counts as inactive or inconclusive; further: nearly all actives have a fitted effect of over 60% in size; further: potency means the concentration at half of the fitted maximal effect); conditions: recombinant CYP2C19, luciferin-H EGE luminescence; series mostly up to 11.4 µM
Cytochrome P450 2C19 (Homo sapiens), sequence (P33261 whole entry, looked up): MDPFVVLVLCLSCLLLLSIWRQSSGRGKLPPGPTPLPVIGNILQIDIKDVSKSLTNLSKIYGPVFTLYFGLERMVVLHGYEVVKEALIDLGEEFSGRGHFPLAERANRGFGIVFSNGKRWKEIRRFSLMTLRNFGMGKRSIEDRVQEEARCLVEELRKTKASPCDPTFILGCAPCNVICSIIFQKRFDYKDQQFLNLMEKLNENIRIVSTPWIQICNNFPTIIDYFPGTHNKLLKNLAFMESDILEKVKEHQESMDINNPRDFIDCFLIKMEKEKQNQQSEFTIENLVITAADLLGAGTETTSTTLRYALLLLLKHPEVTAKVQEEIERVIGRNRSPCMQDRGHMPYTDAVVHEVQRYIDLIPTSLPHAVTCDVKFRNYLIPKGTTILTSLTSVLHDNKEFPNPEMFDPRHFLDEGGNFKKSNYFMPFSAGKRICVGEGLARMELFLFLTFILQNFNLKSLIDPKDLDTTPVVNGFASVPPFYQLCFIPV
Summary of the method: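 In 50mM KPO4, the reaction held 5nM enzyme and KM-level (10uM) Luciferin-H EGE; it ran 60 min at 37C after NADPH regeneration and a 10 min compound preincubation. Luminescence values were scaled to 57uM ketoconazole as complete inhibition.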

[13] = qHTS Assay for Identification of Small Molecule Agonists for Hypoxia Response Element Signaling Pathway (AID 914; active means well fitted activation curve with a large enough effect in the signal ratio, with a control signal flat, not every such curve was filed as active; the % refers to the signal ratio; further: % of control where 0% means no effect); conditions: ME-180 (cervical carcinoma) HRE-bla reporter, beta-lactamase ratio, CoCl2, 17 h; activation: hits give high values
Summary of the method: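 A beta-lactamase reporter under hypoxia response element control in ME-180 cells served as the system. Compound titrations plus EC50 CoCl2 ran 17 h at 37 degrees Celsius; AC50 values were fitted from %Activity.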

Compound	Potency [1] [µM]	activity change, negative = inhibition [2] [%]	Potency [3]	activity change, negative = inhibition [4] [%]	activity, negative = inhibition [5] [%]	Potency [6] [µM]	Potency [7] [µM]	Potency [8]	Potency [9]	Potency [10]	activity change, negative = inhibition [3]	Potency [11]	Potency [12]	activation [13] [%]
c1ccc(C2=NN[C@@H]3c4ccccc4-c4ccccc4N3C2)cc1	> 11.4	-18.5	200 nM (active)	-9.73	-6.54	> 46	> 9.22	inactive	inactive	inactive				
O=C(O)c1nc2nc(Cl)c(Cl)nc2[nH]1	> 11.4	0.697	inactive	-0.0714	2.39	> 46	> 9.22	inactive	inactive	inactive				
O=S1(=O)[C@H]([C@H]2CC3c4ccccc4C2c2ccccc23)[C@@H](N2CCCCC2)[C@@H]1c1ccccc1	> 11.4	28.4		-27.2	10.9	> 46	> 9.22	inactive	inactive	inactive	1.6% [at 2.29 µM]	3.16 µM (active)	2.51 µM (active)	
CCCn1cnc2c(SCc3ccc(Cl)cc3)nc(N)nc21	> 11.4	-19.8	1260 nM (active)	-4.9	-5.52	> 46	> 9.22	inactive	inactive	inactive			0.501 µM (active)	
Cc1cc(C(C)(C)C)c(OCCCN2CCOCC2)c(C(C)(C)C)c1	> 11.4	3.87		-12.7	0.456	> 46	> 9.22	inactive	inactive	inactive	-17.7% [at 2.29 µM]	2 µM (active)		1.57
ON(CCc1ccccn1)Cc1ccccc1	> 11.4	-1.79	2510 nM (active)	10.2	-0.0119	> 46	> 9.22	inactive	inactive	inactive				
NCCSCc1ccccc1Cl	> 11.4	1.67	3160 nM (active)	-5.94	2.36	> 46	> 9.22	inactive	inactive	inactive		3.16 µM (active)		
Nc1ccc(S(=O)(=O)c2ccc(NC(=O)c3cccnc3)cc2)cc1	> 11.4	-0.755		12.7	8.7	> 46	> 9.22	inactive	inactive	inactive	-21.1% [at 2.29 µM]			
Cc1cnc2cc(Cl)ccc2c1SCC(=O)O	> 11.4	-8.88		-0.25	-11.6	> 46	> 9.22	inactive	inactive	inactive	-2.3% [at 2.29 µM]			
Cc1ccc(-c2nnc(-c3ccc4ccccc4c3)o2)cc1	> 11.4	13.5	631 nM (active)	-21	14.3	> 46	> 9.22	inactive	inactive	inactive				
COCCn1c(=O)c(-c2ccccc2)nc2cnc(Oc3ccccc3)nc21	> 11.4	-29.9	1580 nM (active)	-6.49	-4.14	> 9.22	> 46	inactive	inactive	inactive				
c1cncc(-c2cc(-c3cc(-c4cccnc4)n[nH]3)[nH]n2)c1	> 11.4	4.4	501 nM (active)	14	-1.32	> 46	> 9.22	inactive	inactive	inactive				
Cc1nc2cnc(Oc3cccc(Cl)c3)nc2n(C[C@H]2CCCO2)c1=O	> 11.4	-15.8	7940 nM (active)	-3.55	-6.17	> 9.22	> 46	inactive	inactive	inactive				
CC(=O)Nc1ccc2c(c1)C(=Nc1ccc(C(=O)O)cc1)c1ccccc1-2	> 11.4	2.47	316 nM (active)	27.4	4.14	> 46	> 9.22	inactive	inactive	inactive				
NC(N)=N/N=C(/c1ccccc1)c1ccc(O)cc1O	> 11.4	-6.42	3160 nM (active)	5.67	6.43	> 46	> 9.22	inactive	inactive	inactive		1.26 µM (active)		
O=C(O)c1ccc(Oc2nc3ccccc3s2)cc1	> 11.4	-5.86	3160 nM (active)	11.2	5.77	> 46	> 9.22	inactive	inactive	inactive			3.98 µM (active)	
Nc1nc(Cc2ccccc2)nc(Cc2ccccc2)c1-c1ccccc1	> 11.4	-20.1	1000 nM (active)	11.3	-7.29	> 46	> 9.22	inactive	inactive	inactive				
Cc1ccc(C)c(NC(=O)NCc2ccc(Cl)cc2)c1	> 11.4	4.89	794 nM (active)	-4.37	8.15	> 46	> 9.22	inactive	inactive	inactive		3.98 µM (active)	1.58 µM (active)	
N#C/C(=C\NC(=S)c1ccncc1)c1nc2ccccc2s1	> 11.4	-3.92	3160 nM (active)	8.12	11.3	> 46	> 9.22	inactive	inactive	inactive				
Cn1c(=O)c2[nH]c(CCS)nc2n(C)c1=O	> 11.4	3.25	inactive	-18	3.06	> 46	> 9.22	inactive	inactive	inactive				
Cn1c(=O)c2[nH]c(SCCN3CCOCC3)nc2n(C)c1=S	> 11.4	0.183	631 nM (active)	15.6	1.45	> 46	> 9.22	inactive	inactive	inactive				
COc1c(O)ccc2c1CN1CCc3cc4c(cc3[C@@H]1C2)OCO4	> 11.4	-4.62	501 nM (active)	-25.2	7.58	> 46	> 9.22	inactive	inactive	inactive		0.158 µM (active)		
C[C@@H]1Oc2ccc(C(=O)C[C@@H](C(=O)O)c3ccc4c(c3)OCO4)cc2O1	> 11.4	1.87	794 nM (active)	-10.8	-5.57	> 46	> 9.22	inactive	inactive	inactive				
CC(C)c1ccccc1S(=O)c1ccccc1C(C)(C)O (stereo not given)	> 11.4	-11.8		20.3	2.89	> 46	> 9.22	inactive	inactive	inactive	-10.7% [at 2.29 µM]			
CC1(C)[C@@H]2CC[C@@](C)(C2)[C@H]1OC(=O)c1ccccc1C(=O)O	> 11.4	-1.12	inactive	4.7	-3.05	> 46	> 9.22	inactive	inactive	inactive		inactive	inactive	
C[C@H](C(=O)c1ccccc1)[C@@H](c1ccccc1)N1CCOCC1	> 11.4	-4.08	inactive	5.21	8.2	> 46	> 9.22	inactive	inactive	inactive			1.58 µM (active)	
O=C(CSc1nc2ccccc2c2ccccc12)c1ccccc1	> 11.4	-2.08	251 nM (active)	10.2	-4.01	> 46	> 9.22	inactive	inactive	inactive				
Br/C(=N\Nc1nn[nH]n1)c1ccncc1	> 11.4	9.43	inactive	24.2	1.9	> 46	> 9.22	inactive	inactive	inactive		inactive		
